In assay [1] the target is Nuclear receptor coactivator 3 (Homo sapiens) (UniProt Q9Y6Q9). The assay is described as follows: NCOA3 GAL4-fusion reporter inhibition – cell-based, luminescence, quadruplicate, confirmation (AID 588792;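 active = mean inhibition over 43.08%, the solvent-only control mean plus 3 SD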;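 also: 0% = DMSO treated cells and 100% = gossypol at 36 µM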). To be noted: HEK293 GAL4-SRC3 luciferase reporter, at 3.6 µM, stronger effect = higher value.
The test system of assay [2] is transactivating tegument protein VP16 (Human herpesvirus 1), Gal4-VP16 luciferase reporter. The assay is described as follows: repression of VP16-driven luciferase reporter – cell-based, luminescence, high throughput, counter-screen for SRC3 inhibitor project (AID 588794). The conditions noted are these: mammalian cells, at 3.6 µM, stronger effect = higher value.
Assay [3] addresses Nuclear receptor coactivator 1 (Homo sapiens) (UniProt Q15788). As to the kind of experiment: NCOA1 GAL4-fusion reporter inhibition – cell-based, luminescence, quadruplicate, confirmation (AID 588820;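 active = mean inhibition above 46.68%, the untreated control wells mean plus 3 SD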;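 also: 0% = DMSO wells and 100% = gossypol 36 µM treated wells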). To be noted: HEK293 GAL4-SRC1 luciferase reporter, at 3.6 µM, stronger effect = higher value.
Assay [4] in a line: repression of VP16-driven luciferase reporter – cell-based, luminescence, high throughput, counter-screen for SRC1 inhibitor project (AID 588824; in the data active = inhibition above about 25%). To be noted: cell-based VP16 transactivation luciferase luminescence; at 3.6 µM; stronger effect = higher value.
The nature of assay [5]: StAR promoter reporter inhibitors, counter-screen for LRH-1 inverse agonist project, cell-based, luminescence, high throughput (AID 651611; in the data active = inhibition above about 28%). To be noted: StAR promoter luciferase reporter counterscreen, at 3.6 µM, stronger effect = higher value.
Assay [6] has as its target Nuclear receptor subfamily 5 group A member 2 (Homo sapiens) (UniProt O00482). The assay is described as follows: NR5A2 activity suppression in reporter cells – cell-based, luminescence, confirmation (AID 651613; in the data active = inhibition above about 42%;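 also: HEK293T cells co-transfected with LRH-1 and StAR promoter luciferase reporter; 0% = vehicle wells and 100% = parental cells lacking receptor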). The conditions noted are these: cell-based LRH-1 luciferase reporter, inverse agonism; at 3.6 µM; stronger effect = higher value.
Assay [7] addresses Steroidogenic factor 1 (Homo sapiens) (UniProt Q13285). The assay is described as follows: inverse agonism at SF1 nuclear receptor – cell-based, luminescence, high throughput, counter-screen for LRH-1 inverse agonist project (AID 651614; in the data active = inhibition above about 44%;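 also: cells cotransfected with StAR promoter reporter and SF1 expression vector; 0% = vehicle on cells with receptor and 100% = vehicle on cells lacking receptor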). The conditions noted are these: cell-based SF1 luciferase reporter, at 3.6 µM, stronger effect = higher value.
A short description of assay [8]: compounds suppressing VP16-driven luciferase signal – cell-based, luminescence, high throughput, counter-screen for LRH-1 inverse agonist project (AID 651615; in the data active = inhibition above about 33%). To be noted: Gal4-VP16 luciferase reporter cells, at 3.6 µM, stronger effect = higher value.

Unmarked numbers belong to inactive results. The source made the active and inactive calls. Rule as the data show it, unless noted: active = inhibition above about 30%; inactive = the rest.

Chain of Steroidogenic factor 1 (Homo sapiens) (Q13285 whole entry, looked up, the tested form may be a part): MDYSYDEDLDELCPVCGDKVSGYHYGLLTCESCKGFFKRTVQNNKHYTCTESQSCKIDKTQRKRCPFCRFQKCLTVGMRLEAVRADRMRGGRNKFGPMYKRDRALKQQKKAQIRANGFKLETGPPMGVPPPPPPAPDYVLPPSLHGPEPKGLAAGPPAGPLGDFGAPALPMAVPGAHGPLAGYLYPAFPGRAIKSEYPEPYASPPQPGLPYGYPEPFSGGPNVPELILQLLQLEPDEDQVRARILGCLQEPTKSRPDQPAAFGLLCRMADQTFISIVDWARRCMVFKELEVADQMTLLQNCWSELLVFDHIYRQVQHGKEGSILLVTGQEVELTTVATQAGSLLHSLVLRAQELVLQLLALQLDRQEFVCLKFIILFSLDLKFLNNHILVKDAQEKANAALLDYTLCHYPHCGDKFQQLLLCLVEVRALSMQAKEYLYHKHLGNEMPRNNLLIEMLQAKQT
Chain of Nuclear receptor coactivator 3 (Homo sapiens) (Q9Y6Q9 whole entry, looked up, the tested form may be a part): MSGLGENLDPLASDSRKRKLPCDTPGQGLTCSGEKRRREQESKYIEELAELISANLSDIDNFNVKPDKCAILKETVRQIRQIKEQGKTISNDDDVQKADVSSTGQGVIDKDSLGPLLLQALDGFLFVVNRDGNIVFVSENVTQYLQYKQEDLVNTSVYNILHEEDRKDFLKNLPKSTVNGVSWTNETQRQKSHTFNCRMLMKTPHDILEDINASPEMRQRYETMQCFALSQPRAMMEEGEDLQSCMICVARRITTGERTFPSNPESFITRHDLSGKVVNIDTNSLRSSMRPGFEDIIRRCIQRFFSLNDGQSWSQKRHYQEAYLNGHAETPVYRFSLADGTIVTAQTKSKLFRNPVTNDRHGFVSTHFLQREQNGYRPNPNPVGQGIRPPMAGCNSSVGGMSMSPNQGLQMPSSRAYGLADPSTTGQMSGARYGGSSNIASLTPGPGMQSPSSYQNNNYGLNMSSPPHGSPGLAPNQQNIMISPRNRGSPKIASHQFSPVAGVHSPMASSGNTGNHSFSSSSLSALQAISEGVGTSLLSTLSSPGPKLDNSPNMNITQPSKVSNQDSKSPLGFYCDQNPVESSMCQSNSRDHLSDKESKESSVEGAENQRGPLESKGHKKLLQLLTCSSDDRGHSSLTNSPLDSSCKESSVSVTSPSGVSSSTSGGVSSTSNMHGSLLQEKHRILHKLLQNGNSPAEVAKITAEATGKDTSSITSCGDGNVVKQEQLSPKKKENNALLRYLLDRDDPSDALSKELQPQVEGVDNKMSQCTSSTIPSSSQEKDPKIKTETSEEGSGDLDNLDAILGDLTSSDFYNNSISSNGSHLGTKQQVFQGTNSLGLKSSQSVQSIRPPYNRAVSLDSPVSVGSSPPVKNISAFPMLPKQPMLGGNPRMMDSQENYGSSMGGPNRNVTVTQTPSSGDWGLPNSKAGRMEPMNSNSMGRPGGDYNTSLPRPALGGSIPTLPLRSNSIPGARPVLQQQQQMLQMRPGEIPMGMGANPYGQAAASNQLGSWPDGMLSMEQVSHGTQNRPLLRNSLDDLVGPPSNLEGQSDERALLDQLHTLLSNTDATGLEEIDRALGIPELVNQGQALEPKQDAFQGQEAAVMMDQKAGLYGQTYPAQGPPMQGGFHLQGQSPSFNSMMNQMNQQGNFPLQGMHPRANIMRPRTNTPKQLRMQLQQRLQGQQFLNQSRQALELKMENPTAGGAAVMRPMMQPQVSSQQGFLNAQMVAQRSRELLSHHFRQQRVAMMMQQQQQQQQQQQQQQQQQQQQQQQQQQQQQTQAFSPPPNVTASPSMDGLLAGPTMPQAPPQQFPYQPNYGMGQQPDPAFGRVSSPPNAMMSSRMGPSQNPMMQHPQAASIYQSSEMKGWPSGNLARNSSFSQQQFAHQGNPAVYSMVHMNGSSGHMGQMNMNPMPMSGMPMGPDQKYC
Chain of Nuclear receptor coactivator 1 (Homo sapiens) (Q15788 whole entry, looked up, the tested form may be a part): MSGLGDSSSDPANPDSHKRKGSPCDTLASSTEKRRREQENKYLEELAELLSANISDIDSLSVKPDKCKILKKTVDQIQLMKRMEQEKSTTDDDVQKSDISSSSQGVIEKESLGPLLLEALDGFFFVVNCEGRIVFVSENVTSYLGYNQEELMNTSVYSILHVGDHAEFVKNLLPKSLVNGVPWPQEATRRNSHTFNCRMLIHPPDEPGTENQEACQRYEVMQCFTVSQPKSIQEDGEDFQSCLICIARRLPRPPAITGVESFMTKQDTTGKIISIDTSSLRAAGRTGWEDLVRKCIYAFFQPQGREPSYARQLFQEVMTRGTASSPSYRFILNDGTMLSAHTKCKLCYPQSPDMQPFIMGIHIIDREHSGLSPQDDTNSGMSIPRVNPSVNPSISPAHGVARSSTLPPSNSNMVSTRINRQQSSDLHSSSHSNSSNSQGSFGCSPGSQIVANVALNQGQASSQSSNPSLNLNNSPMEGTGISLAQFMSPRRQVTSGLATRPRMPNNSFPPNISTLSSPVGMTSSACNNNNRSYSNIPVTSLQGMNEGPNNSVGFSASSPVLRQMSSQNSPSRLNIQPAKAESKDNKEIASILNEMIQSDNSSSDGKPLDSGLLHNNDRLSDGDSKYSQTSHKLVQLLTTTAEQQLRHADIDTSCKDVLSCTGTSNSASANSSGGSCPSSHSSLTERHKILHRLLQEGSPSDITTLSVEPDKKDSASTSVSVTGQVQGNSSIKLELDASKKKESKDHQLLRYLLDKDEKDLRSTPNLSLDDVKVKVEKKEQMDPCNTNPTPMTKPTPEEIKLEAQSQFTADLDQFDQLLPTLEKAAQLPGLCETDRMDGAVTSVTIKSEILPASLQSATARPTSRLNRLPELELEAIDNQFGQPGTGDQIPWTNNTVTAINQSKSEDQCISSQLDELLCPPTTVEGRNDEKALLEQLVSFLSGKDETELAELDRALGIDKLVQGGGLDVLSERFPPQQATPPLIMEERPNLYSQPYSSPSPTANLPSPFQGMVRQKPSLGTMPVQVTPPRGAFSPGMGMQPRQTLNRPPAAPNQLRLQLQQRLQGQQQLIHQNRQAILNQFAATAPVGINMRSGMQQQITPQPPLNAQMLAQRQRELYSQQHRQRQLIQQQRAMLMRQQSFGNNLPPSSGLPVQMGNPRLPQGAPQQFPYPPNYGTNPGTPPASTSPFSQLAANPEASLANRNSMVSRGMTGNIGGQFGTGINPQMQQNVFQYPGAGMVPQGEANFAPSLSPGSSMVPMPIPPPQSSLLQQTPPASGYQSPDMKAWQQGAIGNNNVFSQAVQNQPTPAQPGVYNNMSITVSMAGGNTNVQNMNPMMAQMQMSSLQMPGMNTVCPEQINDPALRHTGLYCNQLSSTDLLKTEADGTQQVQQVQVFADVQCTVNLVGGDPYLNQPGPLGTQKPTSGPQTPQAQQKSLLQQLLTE
Chain of Nuclear receptor subfamily 5 group A member 2 (Homo sapiens) (O00482 whole entry, looked up): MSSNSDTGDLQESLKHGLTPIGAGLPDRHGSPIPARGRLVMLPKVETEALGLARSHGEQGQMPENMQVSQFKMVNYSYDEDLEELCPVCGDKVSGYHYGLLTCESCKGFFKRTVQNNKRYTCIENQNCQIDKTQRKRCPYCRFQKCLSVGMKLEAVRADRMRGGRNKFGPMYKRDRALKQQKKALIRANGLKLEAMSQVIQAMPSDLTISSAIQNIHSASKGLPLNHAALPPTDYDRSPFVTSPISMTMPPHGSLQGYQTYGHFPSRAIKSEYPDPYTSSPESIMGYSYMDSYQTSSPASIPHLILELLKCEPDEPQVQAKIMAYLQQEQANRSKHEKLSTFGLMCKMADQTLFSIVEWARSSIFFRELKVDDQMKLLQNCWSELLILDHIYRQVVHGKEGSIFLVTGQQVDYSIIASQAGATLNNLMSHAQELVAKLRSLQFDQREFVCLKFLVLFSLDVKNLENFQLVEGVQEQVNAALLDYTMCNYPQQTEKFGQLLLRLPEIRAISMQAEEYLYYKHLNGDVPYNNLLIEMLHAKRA

As to `COC(=O)C1=C(CN2CCCc3ccccc32)NC(=O)NC1c1ccc(F)cc1` (stereo not drawn), the inhibition was 65.7% (active) in assay [1]; 32.3% (active) in assay [2]; 60% (active) in assay [3]; 34.7% (active) in assay [4]; 71.5% (active) in assay [5]; 17% in assay [6]. In addition, the inhibition is 63.3% (active) in assay [7] and 4.51% in assay [8].
For `Clc1ccc(OCCN2CCN(c3ncnc4sccc34)CC2)cc1`, the inhibition is 14.2% in assay [1]; 40.4% (active) in assay [2]; -17.4% in assay [3]; 42.2% (active) in assay [4]; 34.8% (active) in assay [5]; 58.5% (active) in assay [6]. Moreover, the inhibition was 50.2% (active) in assay [7] and 46.7% (active) in assay [8].
Regarding `COc1ccccc1NC(=S)NN=C(C)c1ccccn1`, the inhibition in assay [1] is 4.97%; in assay [2], 65.2% (active); in assay [3] it was -16.5%; in assay [4], 64% (active); in assay [5] it was 81.8% (active); in assay [6] it was 98.4% (active). Also, the inhibition is 85.8% (active) in assay [7] and 70.8% (active) in assay [8].
Turning to `COc1ccccc1-[n+]1c(C)cc(/C=C2\Sc3ccccc3N2C)cc1C`, the inhibition is 81.9% (active) in assay [1]; 85.2% (active) in assay [2]; 8.54% in assay [3]; 79.1% (active) in assay [4]; 38.9% (active) in assay [5]; 104% (active) in assay [6]. Also, the results for the inhibition in assay [7] and in assay [8] were 83.3% (active) and 91% (active), respectively.
Consider `COc1ccc(-c2noc(CCCC(=O)O)n2)cc1`, for which the inhibition was 44.7% (active) in assay [1]; 36.1% (active) in assay [2]; 30.7% in assay [3]; 26% (active) in assay [4]; 39% (active) in assay [5]; 47.8% (active) in assay [6]. Moreover, the inhibition was 40.1% in assay [7] and 30.7% in assay [8].
As for `c1ccc(-c2nnc(-c3ccccn3)nc2NC2CCCCC2)cc1`, the inhibition in assay [1] is 70.2% (active); in assay [2] it was 14.8%; in assay [3], 49.1% (active); in assay [4], 18.8%; in assay [5], 82.6% (active); in assay [6] it was 88.9% (active). In addition, the inhibition in assay [7] is 74.7% (active); in assay [8], 45.4% (active).

The values above are taken from PubChem BioAssay.
